Test results from the supplement of paper PMC9023506.
Where a name gives a salt, the structure may show the parent alone.

tested on: Danio rerio larvae (5 dpf); assay: optomotor response to green moving lines, difference vs DMSO (percentage points (treated minus DMSO)); higher = more of the behaviour than the DMSO vehicle control; conditions: 10 µM; exposure time: 3 h pre-incubation + 3 h imaging
Description: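 5-dpf wild-type zebrafish larvae were imaged in 96-well plates. They were treated with 190 Tocris FDA-approved drugs at 10 µM (1 µl/ml DMSO) for 3 h before and 3 h during imaging at 28.5 °C, 48 larvae per drug. Automated image analysis gave % time moving and optomotor responses. Values are drug group mean minus DMSO vehicle mean (n=844), in percentage points, for 10 behaviours.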

Structure (SMILES) | optomotor response to green moving lines
CN1CC[C@@H](NC(=O)Nc2ccc(C#N)cc2)C[C@@H]1c1nc2ccccc2[nH]1 | -5.63
COc1cc2ncnc(Nc3ccc(F)c(Cl)c3)c2cc1OCCCN1CCOCC1 [Iressa] | -10.8
CC(C)n1c(/C=C/C(O)CC(O)CC(=O)O)c(-c2ccc(F)cc2)c2ccccc21 (stereo not given) [Fluvastatin sodium] | -3.1
NC(=O)N1c2ccccc2C=Cc2ccccc21 [Carbamazepine] | -0.434
N[C@@H]1[C@H]2CN(c3nc4c(cc3F)c(=O)c(C(=O)O)cn4-c3ccc(F)cc3F)C[C@@H]12 [Trovafloxacin mesylate] | -4.23
CCOC(=O)c1ncn2c1CN(C)C(=O)c1cc(F)ccc1-2 [Flumazenil] | 15
CC(=O)Oc1ccccc1C(=O)O [Aspirin] | -12.5
CCOC(=O)[C@H](CCc1ccccc1)N[C@@H](C)C(=O)N1[C@H](C(=O)O)C[C@@H]2CCC[C@@H]21 [Ramipril] | -0.542
CC(=O)NC[C@H]1CN(c2ccc(N3CCOCC3)c(F)c2)C(=O)O1 [Linezolid] | 5.36
Clc1ccc(COC(Cn2ccnc2)c2ccc(Cl)cc2Cl)c(Cl)c1 (stereo not given) [Miconazole nitrate] | -5.21
CN(CCOc1ccc(CC2SC(=O)NC2=O)cc1)c1ccccn1 (stereo not given) [Rosiglitazone] | 1.76
Cn1nnc2c(C(N)=O)ncn2c1=O [Temozolomide] | -1.84
COc1cc(N)c(Cl)cc1C(=O)NC1CCN(CCCOc2ccc(F)cc2)CC1OC (stereo not given) [Cisapride] | 5.81
CCc1c2c(nc3ccc(OC(=O)N4CCC(N5CCCCC5)CC4)cc13)-c1cc3c(c(=O)n1C2)COC(=O)[C@]3(O)CC | -1.18
C[C@@H]1C[C@H]2[C@@H]3CCC4=CC(=O)C=C[C@]4(C)[C@@]3(F)[C@@H](O)C[C@]2(C)[C@@]1(O)C(=O)CO [Dexamethasone] | 1.46
CC(=O)O[C@H]1C(=O)[C@@]2(C)[C@H]([C@H](OC(=O)c3ccccc3)[C@]3(O)C[C@H](OC(=O)[C@H](O)[C@@H](NC(=O)c4ccccc4)c4ccccc4)C(C)=C1C3(C)C)[C@]1(OC(C)=O)CO[C@@H]1C[C@@H]2O [Taxol] | -4.62
Cc1ccc(O)c([C@H](CCN(C(C)C)C(C)C)c2ccccc2)c1 [Tolterodine L-tartrate] | 0.477
CNC(=O)c1cc(Oc2ccc(NC(=O)Nc3ccc(Cl)c(C(F)(F)F)c3)cc2)ccn1 [Sorafenib] | -2.72
CCCCc1nc(Cl)c(CO)n1Cc1ccc(-c2ccccc2-c2nnn[nH]2)cc1 [Losartan potassium] | -0.568
Cc1cccc(C)c1OCC(C)N (stereo not given) [Mexiletine hydrochloride] | -1.17

Structure (SMILES) | optomotor response to green moving lines
COc1c(C)c2c(c(O)c1C/C=C(\C)CCC(=O)O)C(=O)OC2 [Mycophenolic acid] | -1.15
C[C@@H](O[C@H]1OCCN(Cc2n[nH]c(=O)[nH]2)[C@H]1c1ccc(F)cc1)c1cc(C(F)(F)F)cc(C(F)(F)F)c1 [Aprepitant] | 4.81
COc1cc([C@@H]2c3cc4c(cc3[C@@H](O[C@@H]3O[C@@H]5CO[C@@H](C)O[C@H]5[C@H](O)[C@H]3O)[C@H]3COC(=O)[C@H]23)OCO4)cc(OC)c1O [Etoposide] | -0.812
Cn1cnc([N+](=O)[O-])c1Sc1ncnc2[nH]cnc12 [Azathioprine] | -1.06
CCCCC1=NC2(CCCC2)C(=O)N1Cc1ccc(-c2ccccc2-c2nnn[nH]2)cc1 [Irbesartan] | -19
C[C@]12CCC(=O)C=C1CC[C@@H]1[C@@H]2[C@@H](O)C[C@@]2(C)[C@H]1CC[C@]2(O)C(=O)CO [Hydrocortisone] | 10.5
Cc1cn([C@H]2C=C[C@@H](CO)O2)c(=O)[nH]c1=O [Stavudine] | 1.24
O=c1n(CCCN2CCN(c3cccc(Cl)c3)CC2)nc2ccccn12 [Trazodone hydrochloride] | 1.17
CCCCCCCCc1ccc(CCC(N)(CO)CO)cc1 | -1.15
CC(C)(C(=O)c1cccnc1)c1cccnc1 [Metyrapone] | -5.18
COc1cc2nc(N3CCN(C(=O)c4ccco4)CC3)nc(N)c2cc1OC [Prazosin hydrochloride] | -10.2
Nc1cc(N2CCCCC2)nc(N)[n+]1[O-] [Minoxidil] | -7.05
CC(C)C(=O)OCC(=O)[C@@]12O[C@H](C3CCCCC3)O[C@@H]1C[C@H]1[C@@H]3CCC4=CC(=O)C=C[C@]4(C)[C@H]3[C@@H](O)C[C@@]12C [Ciclesonide] | -7.98
C/C(O)=C(\C#N)C(=O)Nc1ccc(C(F)(F)F)cc1 [Teriflunomide] | -10.8
O=C(O)CCCc1ccccc1 [Sodium 4-Phenylbutyrate] | -2.96
NS(=O)(=O)c1cc(C(=O)O)c(NCc2ccco2)cc1Cl [Furosemide] | -6.99
CC(C)Nc1cccnc1N1CCN(C(=O)c2cc3cc(NS(C)(=O)=O)ccc3[nH]2)CC1 [Delavirdine mesylate] | -4.7
Cc1ccccc1C(=O)Nc1ccc(C(=O)N2CCCC(O)c3cc(Cl)ccc32)c(C)c1 (stereo not given) [Tolvaptan] | 10.3
Nc1nc(Cl)nc2c1ncn2[C@@H]1O[C@H](CO)[C@@H](O)[C@@H]1F [Clofarabine] | 7.3
CCCc1nc(C(C)(C)O)c(C(=O)O)n1Cc1ccc(-c2ccccc2-c2nnn[nH]2)cc1 [Olmesartan] | -2.59
